According to PubChem BioAssay:
“And” between values parts separate entries of the source, which are not always exact repeats. Equal entries are not always repeated. The source made the active and inactive calls.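 How the source made its calls, unless noted: active means mean z-score across replicates of 1.96 or higher in either the MELAS or the Rieske mutant cell line; inactive means the rest.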

What was measured:
[1] = test system: Hepatitis C virus NS3 helicase; assay: HCV NS3 helicase inhibitors, primary screen, biochemical, fluorescence polarization, NIH Clinical Collection (AID 743270; call rule not given here); settings: NS3 helicase binding to Cy5-dT15 DNA, stronger effect = higher value, concentration not given here
[2] = target: Single-stranded DNA-binding protein (Escherichia coli (strain K12)) (UniProt P0AGE0); assay: E. coli SSB displacement from DNA, counter-screen for HCV NS3 helicase inhibitor project, biochemical, fluorescence polarization, NIH Clinical Collection (AID 743271; in the data active means inhibition above about 28%); settings: stronger effect = higher value, concentration not given here
[3] = fluorescence interference in NS3h assay format, artefact control for HCV NS3 helicase inhibitor project, biochemical, NIH Clinical Collection (AID 743272; call rule not given here;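 further: HCV NS3 helicase with a Cy5 labelled single stranded DNA probe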); settings: fluorescence interference counterscreen, stronger effect = lower value
[4] = stimulators of nuclear beta-catenin in C2C12, primary screen, imaging, WNT3A-conditioned medium, mouse C2C12, NPC library (AID 1117326; in the data active means nuclear beta-catenin stimulation mostly above about 4.2%, no sharp cut-off; inactive means mostly below about 10%); settings: stronger effect = higher value
[5] = stimulators of insulin release from INS-1E, primary screen, cell-based, 5 mM glucose, NPC library (AID 1117329;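 active means compound raises insulin release from rat beta cells at 5 mM glucose, no numeric limit stated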); settings: rat INS-1E insulin secretion, at 10 µM, stronger effect = higher value
[6] = growth inhibition of GSK3B-pretreated HCT116 cells – cell-based, CellTiter-Glo, 0.2 to 20 µM (AID 1117336;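 active means compounds lowering colon cancer cell viability after pretreatment blocking the GSK3B kinase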); settings: HCT116 viability after GSK3B inhibitor, at 20 µM, stronger effect = higher value
[7] = inhibition of endothelial tube formation, primary screen, imaging, VEGF stimulated, CD31 staining, tube area, NPC library (AID 1117340;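 active means compound that reduces growth-factor-driven endothelial tube area in a mixed cell culture, no cutoff stated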); settings: VEGF-stimulated ADSC/ECFC co-culture, at 10 µM, stronger effect = higher value
[8] = glucagon-like peptide 1 release enhancers, primary assay, NCI-H716 cell line, NPC library (AID 1117341;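 active means compound raises GLP1 secretion from the human gut endocrine cells, with no numeric limit stated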); settings: NCI-H716 cells, at 10 µM, stronger effect = higher value
[9] = HCT116 colon cancer cell growth inhibition, primary screen, CellTiter-Glo luminescence, NPC library (AID 1117342;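 active means compounds that lower survival of HCT116 colon cancer cells in the luminescence readout, no numeric limit stated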); settings: at 20 µM (top of the series)
[10] = CellTiter-Glo luminescent readout of SW480 viability loss, NPC library primary (AID 1117343;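 active means compounds that lower viability of the colon cancer cells in the luminescence readout, with no numeric limit stated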); settings: CellTiter-Glo luminescence; at 20 µM (top of the series)
[11] = decreased DLD-1 cellular survival, CellTiter-Glo luminescent readout, NPC compound collection, primary HTS (AID 1117346;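 active means compounds that lower survival of DLD-1 colon cancer cells in the luminescence readout, no cutoff given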); settings: DLD-1 viability, CellTiter-Glo luminescence; at 20 µM (top of the series)
[12] = target: 6-phosphogluconate dehydrogenase, decarboxylating (Homo sapiens) (UniProt P52209); assay: 6PGD enzyme inhibitors, primary screen, biochemical, human, recombinant enzyme, NADPH absorbance (AID 1159550;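 active means at least 20% inhibition of 6-phosphogluconate dehydrogenase activity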); settings: recombinant 6PGD, NADPH absorbance 341 nm; at 10 µM; stronger effect = higher value
Chain of 6-phosphogluconate dehydrogenase, decarboxylating (Homo sapiens) (P52209 whole entry, looked up): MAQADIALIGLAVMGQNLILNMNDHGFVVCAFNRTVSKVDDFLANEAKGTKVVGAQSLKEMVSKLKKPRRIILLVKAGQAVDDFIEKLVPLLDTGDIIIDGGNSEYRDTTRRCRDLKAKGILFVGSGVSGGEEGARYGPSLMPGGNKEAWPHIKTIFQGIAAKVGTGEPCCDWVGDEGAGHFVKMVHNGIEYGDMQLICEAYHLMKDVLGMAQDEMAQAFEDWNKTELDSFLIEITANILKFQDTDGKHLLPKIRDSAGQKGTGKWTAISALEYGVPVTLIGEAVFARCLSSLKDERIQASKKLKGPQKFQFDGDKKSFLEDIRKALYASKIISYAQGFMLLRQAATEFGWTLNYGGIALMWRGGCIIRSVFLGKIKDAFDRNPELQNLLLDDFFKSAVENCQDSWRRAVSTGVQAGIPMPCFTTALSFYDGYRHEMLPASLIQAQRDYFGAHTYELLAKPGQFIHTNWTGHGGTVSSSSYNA

[13] = differential killing of epithelial or mesenchymal cells, primary screen, imaging, PC-3E GFP, TEM4-18 mCherry, co-culture (AID 1345086;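 active means compounds killing one labelled cell type while sparing the other, by normalised counts and ratio limits, not self-fluorescent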;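 on all read-outs here: cells exposed to compound for 72 h before imaging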;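 on red/green cell ratio (normalised): normalised mesenchymal count divided by normalised epithelial count so high means epithelial killing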); settings: imaging cell counts, at 1 µM; for red/green cell ratio (normalised): actives lie on both sides, counts scaled to control wells, 1 = unselective
[14] = survival rescue of mitochondrial mutant cells in low glucose, primary screen, MELAS cybrids, Rieske KO mouse fibroblasts, CellTiter-Glo (AID 1508586);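 further: z relative to plate mean and SD of compound and empty wells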
[15] = target: NAD(+) hydrolase SARM1 (Homo sapiens) (UniProt Q6SZW1); assay: SARM1 TIR NADase inhibitors, cell lysate, NAD-Glo luminescence (AID 1508614;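 active means compound whose remaining NAD level is above about 45 nM, limit read from the data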); settings: SAM-TIR HEK293T lysate NADase, at 1 µM, stronger effect = higher value
Chain of NAD(+) hydrolase SARM1 (Homo sapiens) (Q6SZW1 whole entry, looked up, the tested form may be a part): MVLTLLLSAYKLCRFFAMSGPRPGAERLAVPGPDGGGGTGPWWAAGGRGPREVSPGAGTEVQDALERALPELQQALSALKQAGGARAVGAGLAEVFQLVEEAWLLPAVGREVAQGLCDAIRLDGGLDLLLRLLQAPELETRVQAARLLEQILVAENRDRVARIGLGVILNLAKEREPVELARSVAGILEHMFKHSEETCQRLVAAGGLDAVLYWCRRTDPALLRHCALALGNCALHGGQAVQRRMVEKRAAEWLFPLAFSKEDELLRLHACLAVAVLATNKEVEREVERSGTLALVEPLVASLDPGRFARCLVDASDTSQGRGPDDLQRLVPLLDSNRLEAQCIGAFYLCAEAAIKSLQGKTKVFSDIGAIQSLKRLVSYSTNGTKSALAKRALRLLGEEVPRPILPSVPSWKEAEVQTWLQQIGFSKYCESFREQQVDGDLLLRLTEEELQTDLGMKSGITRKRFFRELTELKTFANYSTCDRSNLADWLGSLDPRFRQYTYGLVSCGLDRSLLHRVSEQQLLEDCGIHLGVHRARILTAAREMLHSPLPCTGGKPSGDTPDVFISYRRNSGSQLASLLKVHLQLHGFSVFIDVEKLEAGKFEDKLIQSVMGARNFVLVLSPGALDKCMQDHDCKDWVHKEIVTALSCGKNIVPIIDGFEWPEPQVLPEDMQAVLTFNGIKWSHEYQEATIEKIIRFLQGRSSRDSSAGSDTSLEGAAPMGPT

[16] = target: Mitogen-activated protein kinase 7 (Homo sapiens) (UniProt Q13164); assay: ERK5 transactivation activators in reporter cells, primary screen, cell-based, HTS (AID 1508626;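 active means luciferase signal above three times the same-plate solvent-only control wells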;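 further: luciferase driven by Gal4-ERK5 fusion binding five Gal4 sites before minimal TATA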); settings: HeLa Gal4-ERK5 transactivation, 18 h, at 5 µM, stronger effect = higher value
Chain of Mitogen-activated protein kinase 7 (Homo sapiens) (Q13164 whole entry, looked up, the tested form may be a part): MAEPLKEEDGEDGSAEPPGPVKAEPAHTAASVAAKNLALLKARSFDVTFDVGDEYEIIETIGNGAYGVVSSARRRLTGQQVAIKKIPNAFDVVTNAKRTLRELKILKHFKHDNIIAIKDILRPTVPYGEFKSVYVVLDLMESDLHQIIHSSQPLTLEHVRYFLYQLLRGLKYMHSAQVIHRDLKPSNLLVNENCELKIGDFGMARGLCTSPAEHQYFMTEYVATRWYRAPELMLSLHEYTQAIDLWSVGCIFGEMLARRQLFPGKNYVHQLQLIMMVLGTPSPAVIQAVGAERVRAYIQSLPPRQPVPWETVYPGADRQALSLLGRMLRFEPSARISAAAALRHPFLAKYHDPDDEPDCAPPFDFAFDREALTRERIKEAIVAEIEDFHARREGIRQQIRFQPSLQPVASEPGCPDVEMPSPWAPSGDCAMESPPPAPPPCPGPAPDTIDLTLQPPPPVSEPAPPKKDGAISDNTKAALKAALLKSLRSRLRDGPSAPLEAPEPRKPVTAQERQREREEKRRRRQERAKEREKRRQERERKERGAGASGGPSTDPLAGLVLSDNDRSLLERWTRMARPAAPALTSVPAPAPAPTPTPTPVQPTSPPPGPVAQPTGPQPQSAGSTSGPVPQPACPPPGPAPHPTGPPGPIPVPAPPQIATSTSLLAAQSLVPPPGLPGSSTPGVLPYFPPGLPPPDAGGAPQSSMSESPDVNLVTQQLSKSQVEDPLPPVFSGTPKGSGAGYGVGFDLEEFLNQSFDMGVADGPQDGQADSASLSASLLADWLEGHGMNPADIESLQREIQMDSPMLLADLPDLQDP

F380Y = assay: modulators of BK channel variants, profiling panel, selectivity assay, cell-based, U2OS BacMam, thallium flux, beta subunits (AID 1259406;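 active means thallium flux through the channel raised or lowered by more than 3 SD from vehicle-only wells, actives on both sides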;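 further: initial slope of Thallos dye fluorescence rise after thallium is added; log ratio against the mean of 0.3% DMSO vehicle wells on the same plate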); settings: at 30 µM
F380Y/beta2Delta = assay: as above; settings: at 30 µM
[17] = target: Calcium-activated potassium channel subunit alpha-1 (Homo sapiens) + Leucine-rich repeat-containing protein 26 (Homo sapiens) (UniProt Q12791+Q2I0M4); assay: as above; settings: F380Y/Slo1WT/gamma1, at 30 µM
Chain of Calcium-activated potassium channel subunit alpha-1 (Homo sapiens) + Leucine-rich repeat-containing protein 26 (Homo sapiens) (Q2I0M4 whole entry, looked up, one chain of several): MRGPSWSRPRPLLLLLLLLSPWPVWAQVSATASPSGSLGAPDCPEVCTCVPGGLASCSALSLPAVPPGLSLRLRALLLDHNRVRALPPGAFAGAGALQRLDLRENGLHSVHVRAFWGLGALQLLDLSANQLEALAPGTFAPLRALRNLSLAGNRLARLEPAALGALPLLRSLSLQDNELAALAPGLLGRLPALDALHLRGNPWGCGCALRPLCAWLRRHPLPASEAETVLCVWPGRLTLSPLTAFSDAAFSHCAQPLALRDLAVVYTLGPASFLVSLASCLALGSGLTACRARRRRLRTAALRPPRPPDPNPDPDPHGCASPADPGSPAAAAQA

[18] = sensitizers of A549 cells to miR-34 induction, primary screen, imaging, A549 dox-inducible miR-34, nuclei and caspase counts (AID 1347080;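 active means compounds whose cell count with miR-34 switched on is under 0.7 times the count with it off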); settings: A549 miR-34 inducible, Hoechst nuclei count, 48 h
[19] = measured here: epithelial PC-3E GFP cell survival
[20] = measured here: mesenchymal TEM4-18 mCherry cell survival
[21] = MELAS cybrid survival, CellTiter-Glo 48 h, stronger effect = higher value
[22] = Rieske KO mouse fibroblast survival, CellTiter-Glo 72 h

Fc1ccc([C@@H]2CCNC[C@H]2COc2ccc3c(c2)OCO3)cc1
0.48: normalised cell number [13, 19]
0.47: normalised cell number [13, 20]
inactive: inhibition [1] -1.19% | inhibition [2] -1.64% | fluorescence ratio [3] 0.99 | nuclear beta-catenin stimulation ([4]; at 10 µM) 2.2% | insulin secretion stimulation [5] 11.8% | viability decrease [6] -148% | GLP1 secretion stimulation [8] 1.4% | inhibition of viability [9] 28.1% | viability decrease (inhibition) [10] 23% | viability decrease (inhibition) [11] 19.7% | inhibition [12] -2.44% | red/green cell ratio (normalised) [13] 0.99 | z-score [14, 21] -0.279 and -0.953 | remaining NAD [15] 10 nM | luciferase signal [16] 168 AU
2.8%: nuclear beta-catenin stimulation ([4]; stimulation, at 2 µM)
-0.644 and -0.322: z-score [14, 22]
active: tube area decrease [7] 46.2%

CNCCCC12CCC(c3ccccc31)c1ccccc12
0.98: normalised cell number [13, 20]
inactive: inhibition [1] -1.98% | inhibition [2] -1.64% | fluorescence ratio [3] 0.83 | nuclear beta-catenin stimulation ([4]; at 10 µM) 1.9% | insulin secretion stimulation [5] 12.2% | tube area decrease [7] 12.2% | GLP1 secretion stimulation [8] 4.8% | inhibition [12] 8.09% | red/green cell ratio (normalised) [13] 0.89 | z-score [14, 21] -0.365 and 0.126 and 0.618 | remaining NAD [15] 10 nM | luciferase signal [16] 48 AU | log fold change Tl+ flux (F380Y) 0.104 | log fold change Tl+ flux [17] 0.0351
active: viability decrease [6] 55.6% | inhibition of viability [9] 87.4% | viability decrease (inhibition) [10] 121% | viability decrease (inhibition) [11] 68.3% | log fold change Tl+ flux (F380Y/beta2Delta) 0.203
1.11: normalised cell number [13, 19]
0.802 and 0.382 and 0.29: z-score [14, 22]
-0.1%: nuclear beta-catenin stimulation ([4]; stimulation, at 2 µM)

CC(=O)S[C@@H]1CC2=CC(=O)CC[C@]2(C)[C@H]2CC[C@@]3(C)[C@@H](CC[C@@]34CCC(=O)O4)[C@H]12
9050 and 8450 and 9710: cell count ([18]; measured here: total cells without miR-34 induction)
2.4%: nuclear beta-catenin stimulation ([4]; stimulation, at 2 µM)
0.325 and -0.236: z-score [14, 22]
1.96 and 1.1 and 1.66: fold change ([18]; measured here: relative caspase fold change +Dox/-Dox)
inactive: inhibition [1] -3.18% | inhibition [2] -0.48% | fluorescence ratio [3] 0.9 | nuclear beta-catenin stimulation ([4]; at 10 µM) 4.4% | insulin secretion stimulation [5] -2% | viability decrease [6] -2% | tube area decrease [7] 17% | GLP1 secretion stimulation [8] 2.4% | inhibition of viability [9] 28.7% | viability decrease (inhibition) [10] 41.7% | viability decrease (inhibition) [11] 26.4% | inhibition [12] 14.1% | fold change ([18]; stronger effect = lower value, cell number ratio, induced over uninduced) 0.941 and 0.878 and 0.848 | z-score [14, 21] 0.887 and 0.469 | remaining NAD [15] 10 nM | luciferase signal [16] 56 AU | log fold change Tl+ flux (F380Y) -0.00371 | log fold change Tl+ flux (F380Y/beta2Delta) -0.0301 | log fold change Tl+ flux [17] 0.0238
8520 and 7420 and 8230: cell count ([18]; measured here: total cells with miR-34 induction, stronger effect = lower value)

CCCCc1oc2ccccc2c1C(=O)c1cc(I)c(OCCN(CC)CC)c(I)c1
1.02: normalised cell number [13, 19]
active: nuclear beta-catenin stimulation ([4]; at 10 µM) 71.4% | viability decrease [6] 103% | tube area decrease [7] 110% | inhibition of viability [9] 102% | viability decrease (inhibition) [10] 129% | viability decrease (inhibition) [11] 105%
0.8%: nuclear beta-catenin stimulation ([4]; stimulation, at 2 µM)
1.1: normalised cell number [13, 20]
inactive: inhibition [1] -1.97% | inhibition [2] 1.97% | fluorescence ratio [3] 0.95 | insulin secretion stimulation [5] 0.6% | GLP1 secretion stimulation [8] 3.9% | inhibition [12] 7.85% | red/green cell ratio (normalised) [13] 1.08 | z-score [14, 21] -0.425 and -1.46 and 0.238 | remaining NAD [15] 10 nM | luciferase signal [16] 44 AU
0.341 and -0.317 and -0.0304: z-score [14, 22]
